From PubChem
Marburg entry inh: inhibitors of Marburg virus binding or cell entry. Potency, µM (doses to about 37.8 µM), actives largely listed as inhibitors. Marburg virus pseudotyped entry inhibition, cell reporter. 300,000 tested, 1.8% active; calls by dose curve; tested in HEK293 cells
Vaccinia Venus: inhibitors of vaccinia virus (Venus reporter); 330,000 tested, 0.46% active; Vaccinia virus Venus reporter expression, fluorescence; Potency, µM (highest dose often 36.5 µM), hits mostly inhibitors; calls by dose curve; tested in A549 cells; note: nearly all actives have a fitted effect of over 30% in size
LASV entry inh: inhibitors of Lassa virus binding or cell entry | Lassa virus pseudotype entry inhibition, cell reporter | Potency, µM (doses to about 37.9 µM), actives largely listed as inhibitors | 300,000 tested, 1.2% active | AID 540256; calls by dose curve; tested in HEK293 cells; note: nearly all actives have a fitted effect of over 50% in size
Shiga toxin inh: blocks Shiga toxin action in Vero cells | Vero cells, Shiga toxin protein synthesis inhibition reporter | inhibition, % at 38.7 µM | 290,000 tested, 9.2% active | AID 2315; in the data active = inhibition mostly above about 28%, no sharp cut-off; inactive = mostly below about 43%
Cycloheximide cs: counter-screen for Shiga toxin inhibitors: cycloheximide protein synthesis inhibition; 300,000 tested, 12% active; max response, %; cell reporter, cycloheximide protein synthesis inhibition counterscreen; in the data active = max response mostly above about 13%, no sharp cut-off; inactive = mostly below about 14%; note: read at 38.3 µM for the half of the compounds with a filed dose
Vaccinia mCherry: inhibitors of vaccinia virus infection (mCherry reporter signal); Vaccinia virus mCherry reporter infection, fluorescence; Potency, µM (top dose mostly 36.5 µM), actives largely listed as inhibitors; 310,000 tested, 0.63% active; calls by dose curve; tested in A549 cells; note: nearly all actives have a fitted effect of over 35% in size
Hits are given with their value; 0 = inactive; ? = inconclusive; - = no result given; + = active, no number. This is one part of a sample in which hits are shown more often than they occur.

SMILES	Marburg entry inh	Vaccinia Venus	LASV entry inh	Shiga toxin inh	Cycloheximide cs	Vaccinia mCherry
COCCN(C(=O)CCC(=O)Nc1ccccn1)C(C(=O)NCCC(C)C)c1ccc(C)cc1 (stereo unspecified)	0	0	-	0	0	0
CCc1ccc(N(C(=O)c2snc(C(N)=O)c2N)C(C(=O)NCC2CCCO2)c2cccs2)cc1 (stereo unspecified)	?	0	?	0	37	0
CCc1ccc(NC(=O)c2onc(C)c2Cl)cc1	-	0	-	56	59	0
Cc1ccc(/C(N)=N/OC(=O)Cc2ccccc2)cc1	0	0	?	54.4	52.5	0
CC1CC1C(=O)OCC(=O)NNC(=O)COc1ccc(Br)cc1 (stereo unspecified)	0	0	?	-	-	0
c1ccc(CNc2c3ccccc3nc3ccccc23)cc1	-	11µM	-	0	0	?
CCOc1cc(S(=O)(=O)NCc2ccccc2)c(OCC)cc1-n1cnnn1	0	-	0	-	-	-
CC(c1ccccc1)n1c(CCCO)nc2ccccc21 (stereo unspecified)	-	-	-	0	0	-
S=C(NCCCN1CCOCC1)N1CCN(c2nc(-c3ccc(Cl)cc3)cs2)CC1	?	-	16.4µM	0	0	-
Cc1ccc(NC(=O)c2ccc3c(c2)C(=O)N(c2cc(C)ccc2C)C3=O)nc1	-	-	-	68	29	-
O=C(NCc1ccc(F)cc1F)[C@@H]1CCCN1C(=O)[C@@H]1CCCN1	-	0	-	-	-	0
CN(C(=O)Oc1ccc(C(C)(C)C)cc1)c1ccccc1	0	0	0	59	19	0
CCOc1ccc(C(=O)NCCn2cc(SCC(=O)Nc3cc(C)on3)c3ccccc32)cc1	?	0	0	0	15	0
CCOc1ccc2nc(NS(=O)(=O)Cc3ccccc3)sc2c1	?	-	0	0	20	-
Cc1n[nH]c(C)c1CCOc1ccc(C(C)C)cc1	?	-	0	49	0	-
O=C(Nc1cccc2cccnc12)c1cccnc1	?	-	0	0	0	-
N=c1oc2ccccc2cc1-c1nc2ccccc2c(=O)[nH]1	-	0	-	60	0	0
COc1cccc(C(=O)Nc2nc(-c3ccncc3)cs2)c1	0	0	0	0	0	0
CCOc1ccc2nc(N3CCC(C(=O)N4CCC5(CC4)OCCO5)CC3)sc2c1	?	-	0	0	41	-
C(=N\n1cnnc1)/c1ccc(N2CCOCC2)cc1	0	-	0	0	0	-
Cc1ccc(-n2c(=O)c3c4c(sc3n(CC(=O)Nc3ccccc3C)c2=O)CCCCC4)cc1C	?	0	0	-	-	0
COc1ccc(C)cc1NC(=O)CN(Cc1nnc(-c2ccc(Cl)cc2)o1)C1CCCC1	?	0	0	0	13	0
O=C(CNc1cccc(Cl)c1)c1ccc(Br)cc1	-	-	-	0	0	-
Cc1ccnc(Sc2ccc([N+](=O)[O-])cn2)n1	-	-	-	0	10.1	-
CCN(CC)C(=O)CSc1ncnc2c(-c3ccc(OC)cc3)nsc12	-	-	-	0	0	-
SMILES	Marburg entry inh	Vaccinia Venus	LASV entry inh	Shiga toxin inh	Cycloheximide cs	Vaccinia mCherry
C=CCOC(=O)/C(=C/c1cccc2ccccc12)NC(=O)c1ccccc1	0	0	0	92.2	66.1	?
COc1ccc(CN2C(=O)C(CC(=O)NC(c3ccccc3)c3ccccc3)CC(C(=O)N(C)C)=C2C)cc1 (stereo unspecified)	-	0	-	-	-	0
COC(=O)c1ccc(NC(=S)Nc2ccc3ccccc3c2)cc1	0	0	0	0	0	-
O=C(O)c1ccccc1NS(=O)(=O)c1ccc2ccccc2c1	0	0	0	0	33	0
OCc1ccnc2c(O)cccc12	?	-	4.1µM	0	0	-
O=C(O)CC/C(=N\NC(=O)c1ccccc1)c1cccs1	0	0	-	109	49	0
CCCC(C)NC(=O)C1c2ccccc2Oc2ccccc21 (stereo unspecified)	-	-	-	0	0	-
Cc1ccc2oc(=O)c3cc(C(=O)NCCc4ccc(Cl)cc4)sc3c2c1	0	0	0	-	-	0
O=[N+]([O-])c1ccc(O)c2ncccc12	?	?	?	0	0	10µM
Cc1cccc2nc(-c3ccccn3)c(Nc3ccccc3)n12	?	?	11.2µM	-	-	?
COc1cccc(/C=N/NC(=S)NC2CC3CC2C2C=CCC32)c1O (stereo unspecified)	?	0	0	86.8	34.9	?
O=C1NC[C@@H](CCCCN2CCN(CCC3CCCCC3)C(=O)C2=O)N(CC2CCCCC2)C1=O	-	0	-	-	-	0
Cc1oc(-c2cccc(Cl)c2)nc1CN1CCC(C(=O)NCc2ccc(F)cc2)CC1	0	0	0	-	-	0
O=C(NCc1ccc(/C=c2\sc3n(c2=O)CCN=3)o1)C(=O)Nc1ccccc1	-	-	-	0	0	-
COc1cccc(CNc2ccc(N3CCCCC3)cc2)c1OC	?	0	?	34	30	-
COc1ccc(C(=O)NNC(=O)c2ccccn2)cc1	?	-	?	0	0	-
CCCCNC(=O)C1CCC(Cn2c(=O)c3sccc3n(Cc3ccccc3)c2=O)CC1 (stereo unspecified)	-	0	0	-	-	0
Cc1cnc(NC(=O)CSc2ccc(Cl)cc2)s1	0	0	0	0	0	0
Oc1ccccc1-c1cc(-c2ccc3c(c2)OCCO3)n[nH]1	?	0	?	0	31.6	0
CCn1nc(C(=O)Nc2ccc3nc(C)sc3c2)c2ccccc2c1=O	0	0	0	0	18.6	0
S=C(NCCN1CCCCC1)Nc1ccccc1	-	0	-	0	0	0
COc1ccc2c(c1)CO[C@H]([C@H](O)CO)[C@H]2C=Cc1ccccc1	0	-	?	-	-	-
O=[N+]([O-])c1nn(-c2ccccc2)n(O)c1=NCCc1ccccc1	?	?	?	112	25	0
CN(c1ccc(C(=O)Nc2ccccn2)cc1)S(=O)(=O)c1ccccc1	0	-	0	90	32	-
NC(=O)c1ccccc1NC(=O)COc1ccc2c(c1)OCO2	?	0	?	85	29	0
SMILES	Marburg entry inh	Vaccinia Venus	LASV entry inh	Shiga toxin inh	Cycloheximide cs	Vaccinia mCherry
CCOC(=O)C1C(c2cc(OC)c(O)c(OC)c2)NC(=S)NC1(O)C(F)(F)F (stereo unspecified)	?	0	0	0	0	0
O=S(=O)(Nc1cccc2cccnc12)c1ccc(Br)cc1	-	-	-	0	0	-
Cc1ccc2[nH]c(=O)c(CN(Cc3ccco3)C(=O)c3cccs3)cc2c1	-	-	-	0	0	-
CC(C)[C@@H](OCc1ccccc1)[C@H](C)CO/N=C1/[C@H]2CCn3c(=O)n(-c4ccccc4)c(=O)n3[C@H]2[C@H](O)[C@@H]2O[C@H]12	0	-	-	-	-	-
Cc1ccc(OCC(=O)N/N=C\c2cccs2)c([N+](=O)[O-])c1	0	0	0	37.0	39.1	0
CC(=O)Nc1sc(NC(=O)c2ccc([N+](=O)[O-])cc2)nc1-c1cccs1	-	-	-	0	0	-
COCc1ccc(C(=O)Nc2cccc(S(=O)(=O)N(C)c3ccccc3)c2)cc1	?	0	?	-	-	0
COc1ccccc1NC(=O)CSc1oc(-c2ccco2)nc1S(=O)(=O)c1ccc(C)cc1	0	0	0	-	-	0
Cc1nnc(Oc2ccccc2)c2ccccc12	0	0	0	46.6	23.5	-
CC(=O)Nc1cccc(NC(=O)Cc2ccc3ccccc3c2)c1	0	0	0	0	0	0
CN(C(=S)Nc1ccc(SC(F)F)cc1)c1ccc(O)cc1	?	0	0	0	23.5	0
Cn1nc(-c2ccccc2)c(CO)c1Oc1ccc(F)cc1	?	0	0	0	18	0
COc1ccc(/C=C/C(=O)N2CCN(c3ccccn3)CC2)cc1	-	-	-	29.8	24.5	-
C/C(CC(=O)Nc1cc(C)ccn1)=N\NC(=O)c1cccc(F)c1	?	0	0	110.3	31.4	0
CC(C)(C)n1nnnc1C(CCc1ccccc1)N1CCN(C/C=C/c2ccccc2)CC1 (stereo unspecified)	-	0	-	-	-	0
CCn1cc(/C=N\NC(=O)c2cc(-c3ccccc3OC)nc3ccccc23)c(C)n1	?	0	0	0	0	0
Cc1cc(F)ccc1NC(=O)CN1C(=O)CCc2cc(S(=O)(=O)N3CCOCC3)ccc21	-	0	?	-	-	0
